Results reported in PubChem BioAssay (EPA / NIEHS).
Calls of active or inactive are those of the source. Rule for the calls: active = hit-call score of the fitted dose curve at least 0.9, where 1 is the maximum; inactive = score below 0.9.

Key:
Conditions in all cases: mRNA level, 48 h; actives raise or lower the signal
MYC, MYC (gene 4609) = assay: LTEA_HepaRG_MYC: Life Technologies and Expression Analysis (LTEA) Assay for MYC using HepaRG (AID 2283518)
How it was run: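 Cells are thawed, plated and cultured 48 h, then treated for 48 h with test chemicals (eight half-log concentrations from 100 uM, 0.5% DMSO vehicle). RNA is isolated and MYC expression quantified by qRT-PCR against three housekeeping genes.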

[1] = read-out: matrix metalloproteinase-3 (MMP3), MMP3 (gene 4314); assay: LTEA_HepaRG_MMP3: Life Technologies and Expression Analysis (LTEA) Assay for matrix metalloproteinase-3 (MMP3) using HepaRG (AID 2283519)
How it was run: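 qRT-PCR read-out of MMP3 mRNA (normalised to three housekeeping genes) in HepaRG liver cells after 48 h chemical exposure; 8-point half-log series, top 100 uM, 0.5% DMSO vehicle. Bidirectional curve fitting against DMSO baseline.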

[2] = read-out: Paternally Expressed 10 (PEG10), PEG10 (gene 23089); assay: LTEA_HepaRG_PEG10: Life Technologies and Expression Analysis (LTEA) Assay for Paternally Expressed 10 (PEG10) using HepaRG (AID 2283520);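 for AC50: PEG10 transcript by qRT-PCR normalised to ACTB GAPDH and POLR2A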
How it was run: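 Human HepaRG cultures are dosed for 48 h across an eight-point half-log series starting at 100 uM, with 0.5% DMSO as vehicle and baseline. Gain or loss of PEG10 transcript is measured by qRT-PCR and fitted in both directions.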

[3] = read-out: Protein phosphatase 2A (PPP2R4), PTPA (gene 5524); assay: LTEA_HepaRG_PPP2R4: Life Technologies and Expression Analysis (LTEA) Assay for Protein phosphatase 2A (PPP2R4) using HepaRG (AID 2283522)
How it was run: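 Cells were plated, cultured 48 h, switched to serum-free induction medium, then dosed for 48 h (8 points, max 100 uM, 0.5% DMSO). RNA was isolated and PPP2R4 expression measured by TaqMan qRT-PCR.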

[4] = read-out: Phosphatase and tensin (PTEN), PTEN (gene 5728); assay: LTEA_HepaRG_PTEN: Life Technologies and Expression Analysis (LTEA) Assay for Phosphatase and tensin (PTEN) using HepaRG (AID 2283523)
How it was run: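 HepaRG, 48 h exposure, 8-pt half-log series from 100 uM top, 0.5% DMSO vehicle, duplicates. Readout: Fluidigm qRT-PCR of PTEN transcript; housekeeping normalization (ACTB, GAPDH, POLR2A). Gain or loss fitted relative to DMSO baseline.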

[5] = read-out: solute carrier (SLC22A1), SLC22A1 (gene 6580); assay: LTEA_HepaRG_SLC22A1: Life Technologies and Expression Analysis (LTEA) Assay for solute carrier (SLC22A1) using HepaRG (AID 2283524)
How it was run: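 qRT-PCR readout (TaqMan, Fluidigm arrays) of SLC22A1 transcript, normalized to three housekeeping genes; bidirectional curve fit relative to 0.5% DMSO vehicle. Differentiated human HepaRG cells, 48 h chemical exposure, top concentration 100 uM, half-log steps, eight points.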

[6] = read-out: Pyruvate Dehydrogenase Kinase 4 (PDK4), PDK4 (gene 5166); assay: LTEA_HepaRG_PDK4: Life Technologies and Expression Analysis (LTEA) Assay for Pyruvate Dehydrogenase Kinase 4 (PDK4) using HepaRG (AID 2283525)
How it was run: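 HepaRG (human liver line), 48 h chemical exposure, 8-pt half-log CRC top 100 uM, 0.5% DMSO vehicle, duplicates. Readout: TaqMan qRT-PCR of PDK4 mRNA, housekeeping-normalized; gain/loss fit relative to DMSO baseline.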

[7] = read-out: NAD(P)H dehydrogenase [quinone] 1 (NQO1), NQO1 (gene 1728); assay: LTEA_HepaRG_NQO1: Life Technologies and Expression Analysis (LTEA) Assay for NAD(P)H dehydrogenase [quinone] 1 (NQO1) using HepaRG (AID 2283526)
How it was run: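 Transcript induction or suppression is quantified by qRT-PCR in human HepaRG liver cells dosed for 48 hours. Eight half-log concentrations topping at 100 uM are used, with 0.5% DMSO as vehicle and baseline.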

[8] = read-out: Nuclear factor erythroid 2-related factor 2 (Homo sapiens) (UniProt Q16236); assay: LTEA_HepaRG_NFE2L2: Life Technologies and Expression Analysis (LTEA) Assay for Nuclear factor erythroid 2-related factor 2 (NFE2L2) Transcription Factor using HepaRG (AID 2283527)
How it was run: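 HepaRG, 48 h dosing, 8-pt half-log series from 100 uM in 0.5% DMSO, duplicates. Read-out: NFE2L2 mRNA by qRT-PCR (ACTB/GAPDH/POLR2A normalization). Bidirectional curve fit vs DMSO baseline.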

[9] = read-out: succinate dehydrogenase complex iron sulfur subunit B (SDHB), SDHB (gene 6390); assay: LTEA_HepaRG_SDHB: Life Technologies and Expression Analysis (LTEA) Assay for succinate dehydrogenase complex iron sulfur subunit B (SDHB) using HepaRG (AID 2283528)
How it was run: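 HepaRG cells (~100,000/well, plated 48 h) exposed in duplicate for 48 h in serum-free induction medium to 8-point half-log series from 100 uM in 0.5% DMSO; mRNA by qRT-PCR normalised to ACTB, GAPDH, POLR2A; bidirectional fit versus DMSO.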

[10] = read-out: Signal transducer and activator of transcription 3 (Homo sapiens) (UniProt P40763); assay: LTEA_HepaRG_STAT3: Life Technologies and Expression Analysis (LTEA) Assay for Signal transducer and activator of transcription (STAT3) using HepaRG (AID 2283529)
How it was run: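 HepaRG, 48 h exposure, 8-pt half-log series (top 100 uM), 0.5% DMSO vehicle, duplicates. Readout: STAT3 transcript by Fluidigm qRT-PCR, housekeeping-normalized; bidirectional fit vs DMSO baseline.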

[11] = read-out: solute carrier (SLCO1B1), SLCO1B1 (gene 10599); assay: LTEA_HepaRG_SLCO1B1: Life Technologies and Expression Analysis (LTEA) Assay for solute carrier (SLCO1B1) using HepaRG (AID 2283530)
How it was run: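 Gain or loss of SLCO1B1 mRNA is fitted against the 0.5% DMSO vehicle in human HepaRG liver cells treated 48 h at up to 100 uM in half-log steps. Expression comes from qRT-PCR normalized to endogenous controls.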

[12] = read-out: sulfotransferase 2A1 (SULT2A1), SULT2A1 (gene 6822); assay: LTEA_HepaRG_SULT2A1: Life Technologies and Expression Analysis (LTEA) Assay for sulfotransferase 2A1 (SULT2A1) using HepaRG (AID 2283531)
How it was run: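 Cells were plated and cultured 48 h, switched to serum-free induction medium, then dosed in duplicate for 48 h (8 concentrations, max 100 uM). RNA was isolated and SULT2A1 expression measured by qRT-PCR; gain or loss of signal fitted relative to DMSO.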

[13] = read-out: Transforming Growth Factor (TGFA), TGFA (gene 7039); assay: LTEA_HepaRG_TGFA: Life Technologies and Expression Analysis (LTEA) Assay for Transforming Growth Factor (TGFA) using HepaRG (AID 2283532)
How it was run: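 qRT-PCR read-out of TGFA transcript, normalized to three housekeeping genes, fitted bidirectionally against 0.5% DMSO baseline. Human HepaRG cultures received chemicals for 48 h at eight half-log concentrations, top 100 uM.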

[14] = read-out: Transforming Growth Factor (TGFB1), TGFB1 (gene 7040); assay: LTEA_HepaRG_TGFB1: Life Technologies and Expression Analysis (LTEA) Assay for Transforming Growth Factor (TGFB1) Transporter using HepaRG (AID 2283533)
How it was run: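 Expression change of TGFB1 in human HepaRG cells is measured after a 48 h chemical exposure, up to 100 uM in 0.5% DMSO vehicle. Curves are fitted in both directions relative to the DMSO baseline.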

TIMP1, TIMP1 (gene 7076) = assay: LTEA_HepaRG_TIMP1: Life Technologies and Expression Analysis (LTEA) Assay for TIMP1 using HepaRG (AID 2283534)
How it was run: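 We dosed human liver HepaRG cultures for 48 hours with up to 100 uM test chemical and measured TIMP1 expression by qRT-PCR. Activity in either direction is fitted relative to the 0.5% DMSO vehicle.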

[15] = read-out: Tumor necrosis factor receptor 1 (TNFRSF1A), TNFRSF1A (gene 7132); assay: LTEA_HepaRG_TNFRSF1A: Life Technologies and Expression Analysis (LTEA) Assay for Tumor necrosis factor receptor 1 (TNFRSF1A) using HepaRG (AID 2283535)
How it was run: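 Expression of TNFRSF1A in human HepaRG liver cells was measured by qRT-PCR 48 h after chemical dosing (maximum 100 uM). Bidirectional curve fitting used 0.5% DMSO as baseline.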

[16] = read-out: Thyroid Hormone Responsive (THRSP), THRSP (gene 7069); assay: LTEA_HepaRG_THRSP: Life Technologies and Expression Analysis (LTEA) Assay for Thyroid Hormone Responsive (THRSP) using HepaRG (AID 2283536)
How it was run: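 qRT-PCR read-out (Fluidigm TaqMan), housekeeping-normalized (ACTB/GAPDH/POLR2A). HepaRG, 48 h chemical exposure, 8-pt half-log series from 100 uM in 0.5% DMSO, duplicates. Bidirectional curve fit vs 0.5% DMSO baseline.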

[17] = read-out: Cellular tumor antigen p53 (Homo sapiens) (UniProt P04637); assay: LTEA_HepaRG_TP53: Life Technologies and Expression Analysis (LTEA) Assay for Tumor Protein P53 (TP53) using HepaRG (AID 2283537)
How it was run: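 Differentiated HepaRG cells in serum-free induction medium exposed 48 h in duplicate to 8 half-log concentrations, top 100 uM, 0.5% DMSO. TP53 mRNA by TaqMan qRT-PCR (Fluidigm), normalized to ACTB, GAPDH, POLR2A; fitted bidirectionally versus DMSO.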

[18] = read-out: Nuclear factor NF-kappa-B p105 subunit (Homo sapiens) (UniProt P19838); assay: LTEA_HepaRG_NFKB1: Life Technologies and Expression Analysis (LTEA) Assay for Nuclear Factor Kappa B Subunit 1 (NFKB1) using HepaRG (AID 2283521);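 note: TaqMan qRT-PCR transcript normalised to ACTB GAPDH and POLR2A housekeeping genes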
How it was run: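 Differentiated human HepaRG cells in serum-free induction medium with 0.5% DMSO were exposed for 48 h to eight half-log concentrations, top 100 uM, in duplicate. NFKB1 mRNA measured by Fluidigm TaqMan qRT-PCR, normalised to ACTB, GAPDH and POLR2A; bidirectional fit versus DMSO.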

Measured: AC50

Chain of Cellular tumor antigen p53 (Homo sapiens) (P04637 whole entry, looked up): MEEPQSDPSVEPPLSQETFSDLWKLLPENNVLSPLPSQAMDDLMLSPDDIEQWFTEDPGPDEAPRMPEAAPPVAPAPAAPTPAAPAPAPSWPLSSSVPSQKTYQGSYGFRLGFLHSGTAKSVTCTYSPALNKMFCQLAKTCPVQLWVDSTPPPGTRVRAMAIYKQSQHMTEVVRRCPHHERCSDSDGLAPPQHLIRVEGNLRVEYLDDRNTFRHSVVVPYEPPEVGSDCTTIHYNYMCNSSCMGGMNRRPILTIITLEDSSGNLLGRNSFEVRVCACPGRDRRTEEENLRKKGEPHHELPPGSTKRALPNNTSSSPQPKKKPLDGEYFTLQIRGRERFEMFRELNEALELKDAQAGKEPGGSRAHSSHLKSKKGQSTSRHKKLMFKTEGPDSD
Chain of Nuclear factor NF-kappa-B p105 subunit (Homo sapiens) (P19838 whole entry, looked up): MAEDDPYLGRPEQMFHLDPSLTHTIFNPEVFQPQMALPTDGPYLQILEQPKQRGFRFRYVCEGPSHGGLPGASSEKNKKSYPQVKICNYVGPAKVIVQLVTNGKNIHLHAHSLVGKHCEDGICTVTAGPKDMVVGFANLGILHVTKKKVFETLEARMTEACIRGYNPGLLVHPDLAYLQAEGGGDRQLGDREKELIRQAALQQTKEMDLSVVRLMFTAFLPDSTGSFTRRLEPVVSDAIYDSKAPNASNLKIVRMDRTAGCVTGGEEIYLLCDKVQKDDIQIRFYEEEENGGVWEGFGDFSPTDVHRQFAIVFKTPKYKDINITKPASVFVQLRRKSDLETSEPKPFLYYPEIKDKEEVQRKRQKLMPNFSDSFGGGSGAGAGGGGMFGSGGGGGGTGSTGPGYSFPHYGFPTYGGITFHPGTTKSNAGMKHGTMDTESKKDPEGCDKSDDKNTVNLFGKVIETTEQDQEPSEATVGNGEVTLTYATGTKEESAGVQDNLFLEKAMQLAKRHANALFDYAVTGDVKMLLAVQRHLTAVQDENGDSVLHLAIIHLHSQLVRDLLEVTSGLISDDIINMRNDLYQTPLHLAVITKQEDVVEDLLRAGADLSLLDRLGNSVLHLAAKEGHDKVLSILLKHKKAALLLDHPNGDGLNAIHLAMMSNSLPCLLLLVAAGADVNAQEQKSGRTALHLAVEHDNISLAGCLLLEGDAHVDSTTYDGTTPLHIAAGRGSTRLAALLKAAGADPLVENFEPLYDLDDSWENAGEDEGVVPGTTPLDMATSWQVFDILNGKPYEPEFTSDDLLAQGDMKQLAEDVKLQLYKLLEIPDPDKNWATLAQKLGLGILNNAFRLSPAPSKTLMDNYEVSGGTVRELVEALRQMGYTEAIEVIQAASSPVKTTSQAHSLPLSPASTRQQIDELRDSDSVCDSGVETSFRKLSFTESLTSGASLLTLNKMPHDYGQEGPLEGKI
Chain of Signal transducer and activator of transcription 3 (Homo sapiens) (P40763 whole entry, looked up): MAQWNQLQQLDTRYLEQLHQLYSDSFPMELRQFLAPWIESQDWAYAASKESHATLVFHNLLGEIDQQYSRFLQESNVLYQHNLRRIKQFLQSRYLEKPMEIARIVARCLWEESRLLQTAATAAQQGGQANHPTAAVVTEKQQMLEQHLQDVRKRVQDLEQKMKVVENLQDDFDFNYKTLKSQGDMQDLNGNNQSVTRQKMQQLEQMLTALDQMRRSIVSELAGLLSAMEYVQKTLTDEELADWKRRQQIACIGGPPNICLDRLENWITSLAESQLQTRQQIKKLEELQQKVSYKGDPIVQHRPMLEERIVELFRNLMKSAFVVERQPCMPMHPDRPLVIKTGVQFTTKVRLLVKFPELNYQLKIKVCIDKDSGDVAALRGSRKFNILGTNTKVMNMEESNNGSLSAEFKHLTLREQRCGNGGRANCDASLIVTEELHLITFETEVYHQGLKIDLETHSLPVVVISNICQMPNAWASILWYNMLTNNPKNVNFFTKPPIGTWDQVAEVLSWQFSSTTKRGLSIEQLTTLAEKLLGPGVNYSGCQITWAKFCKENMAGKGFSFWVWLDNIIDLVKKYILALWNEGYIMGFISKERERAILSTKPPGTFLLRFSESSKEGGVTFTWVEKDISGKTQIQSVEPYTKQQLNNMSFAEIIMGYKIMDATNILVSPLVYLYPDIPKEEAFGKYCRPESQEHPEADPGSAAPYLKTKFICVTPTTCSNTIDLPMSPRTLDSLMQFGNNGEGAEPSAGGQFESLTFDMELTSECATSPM
Chain of Nuclear factor erythroid 2-related factor 2 (Homo sapiens) (Q16236 whole entry, looked up): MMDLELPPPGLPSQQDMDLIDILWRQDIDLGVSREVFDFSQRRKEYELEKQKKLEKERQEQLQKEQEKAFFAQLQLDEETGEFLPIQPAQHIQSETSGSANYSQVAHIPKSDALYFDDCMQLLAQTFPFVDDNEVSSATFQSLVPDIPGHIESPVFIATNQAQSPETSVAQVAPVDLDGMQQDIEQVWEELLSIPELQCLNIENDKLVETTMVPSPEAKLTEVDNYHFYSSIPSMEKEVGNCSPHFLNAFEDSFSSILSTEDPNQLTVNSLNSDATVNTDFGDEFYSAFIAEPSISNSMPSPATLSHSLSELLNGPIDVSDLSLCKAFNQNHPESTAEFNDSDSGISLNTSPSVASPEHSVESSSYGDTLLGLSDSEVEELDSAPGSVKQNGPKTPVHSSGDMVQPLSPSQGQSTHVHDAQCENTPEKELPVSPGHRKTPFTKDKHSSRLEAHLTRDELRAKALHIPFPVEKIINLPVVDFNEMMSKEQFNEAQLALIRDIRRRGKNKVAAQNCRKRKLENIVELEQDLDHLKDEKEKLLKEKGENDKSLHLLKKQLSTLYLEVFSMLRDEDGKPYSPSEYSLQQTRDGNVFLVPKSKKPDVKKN

CCCCc1ccccc1
not listed: [17] | [18]
inactive: all other assays above

Nc1ccc2ccccc2c1
active: MYC, MYC (gene 4609) 50 µM | [8] 29.8 µM | [16] 9.29 µM
not listed: [18]
inactive: all other assays above

OCC1CO1 (centres undefined)
not listed: [18]
inactive: all other assays above

c1ccc2c(c1)Nc1ccccc1S2
active: [2] 77.1 µM | [16] 32.5 µM
not listed: [18]
inactive: all other assays above

CCOP(=S)(Oc1ccc([N+](=O)[O-])cc1)c1ccccc1 (centres undefined)
active: [4] 0.0422 µM | [8] 37.9 µM | [16] 50 µM
not listed: [7] | [11] | [17]
inactive: all other assays above

CC(Cc1ccc(OCC(=O)O)cc1)NCC(O)c1csc(C(F)(F)F)n1 (centres undefined)
active: [2] 0.0862 µM
not listed: [18]
inactive: all other assays above

Cc1cccc(N)c1
inactive: all assays above

CCCN(CCC)c1c([N+](=O)[O-])cc(C(C)C)cc1[N+](=O)[O-]
active: [2] 43.3 µM | [5] 77.4 µM | [6] 20.9 µM | TIMP1, TIMP1 (gene 7076) 0.11 µM | [15] 0.0432 µM | [17] 0.322 µM
not listed: [18]
inactive: all other assays above

CC(Cl)(Cl)C(=O)O
not listed: [17] | [18]
inactive: all other assays above

CC(C)(C)c1ccc(O)cc1
not listed: [8] | [18]
inactive: all other assays above

ClC1=C(Cl)C2(Cl)C3C(Cl)C(Cl)CC3C1(Cl)C2(Cl)Cl (centres undefined)
active: MYC, MYC (gene 4609) 50 µM | [1] 23.6 µM | [2] 2.31 µM | [14] 77 µM
inactive: all other assays above

CSC(C)(C)C=NO
not listed: [17] | [18]
inactive: all other assays above

Nc1ccc(Cl)cc1
not listed: [18]
inactive: all other assays above

ClC(Cl)(Cl)c1ccccc1
not listed: [8] | [18]
inactive: all other assays above

O=[N+]([O-])c1ccccc1
inactive: all assays above

O=C(O)C(Cl)Cl
not listed: [17] | [18]
inactive: all other assays above
